Sampled rows, rich in hits. Any-hit rate of the full collection: about 2.3%.
CHO-K1 Ca antag – counter-screen for M1 antagonists: effect in parental CHO-K1 cells; inhibition, % at 3 µM; 360,000 tested, 0.6% active; ATP-induced calcium, Fluo-8 fluorescence;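 active means inhibition above a per-plate cutoff, the plate's mean sample inhibition plus 3 SD, cut at about 24% in these data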
CHO-K1 Ca ag – nonselective activator or artifact in parental CHO-K1 cells | Fluo-8 calcium fluorescence; scaled to maximal ATP response, vehicle zero | activation, % at 3 µM | 360,000 tested, 0.48% active; in the data active means activation above about 15%;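 further: untransfected CHO-K1 host cells lacking M1 receptor as counterscreen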
CHRM1 PAM – human CHRM1 positive allosteric modulation; P11229; CHO-K1 hM1, Fluo-8 calcium fluorescence, ACh EC20; 0% = ACh EC20, 100% = maximal ACh; activation, % at 3 µM; 360,000 tested, 0.088% active; AID 588819; in the data active means activation above about 19%, passing the limit was not always enough
Target sequence (P11229 whole entry, looked up): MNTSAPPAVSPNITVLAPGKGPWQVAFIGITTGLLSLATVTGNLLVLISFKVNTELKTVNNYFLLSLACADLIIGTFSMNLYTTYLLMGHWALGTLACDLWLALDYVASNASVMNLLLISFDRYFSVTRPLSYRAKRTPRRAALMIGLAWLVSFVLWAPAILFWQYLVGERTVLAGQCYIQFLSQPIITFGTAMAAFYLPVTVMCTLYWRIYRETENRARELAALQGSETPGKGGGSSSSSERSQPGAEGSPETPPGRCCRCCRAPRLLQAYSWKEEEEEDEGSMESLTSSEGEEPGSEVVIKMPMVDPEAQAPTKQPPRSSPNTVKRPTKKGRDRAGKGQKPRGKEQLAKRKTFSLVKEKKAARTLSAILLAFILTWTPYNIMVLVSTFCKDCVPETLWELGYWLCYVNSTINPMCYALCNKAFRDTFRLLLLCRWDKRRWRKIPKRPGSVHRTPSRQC
CHRM1 antagonist – human CHRM1 antagonism | CHO-K1 hM1, Fluo-8 calcium fluorescence, ACh EC80 antagonist | inhibition, % at 3 µM | 360,000 tested, 1.3% active;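 active means percent inhibition above its own plate's cutoff, namely the mean of that plate's compound wells plus 3 SD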;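 further: peak over basal fluorescence ratio during 140 s after agonist addition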
CHRM1 agonist – agonists of human M1 muscarinic receptor | P11229 | CHO-K1 hM1, Fluo-8 calcium fluorescence, agonist mode; 0% DMSO, 100% acetylcholine EC100 | activation, % at 3 µM | 360,000 tested, 0.33% active | AID 588814;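 active means activation above the run's mean compound activation plus 3 SD, cut at about 16% in these data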;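 further: peak over basal fluorescence ratio within a 140 s kinetic read after compound addition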
M1 PAM parental – counter-screen for M1 PAMs: effect in parental CHO-K1 cells. activation, % at 3 µM. 360,000 tested, 0.02% active. ATP EC20, Fluo-8 calcium fluorescence; 0% at ATP EC20, 100% at ATP max;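 active means activation above the run cutoff, the mean activation of all test compounds plus 3 SD, cut at about 40% in these data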;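 further: peak over basal fluorescence ratio in a 140 s read after ATP addition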
Numbers stand for hits; . = inactive; / = not tested or not shown; ! = repeats disagree.

SMILES	CHO-K1 Ca antag	CHO-K1 Ca ag	CHRM1 PAM	CHRM1 antagonist	CHRM1 agonist	M1 PAM parental
O=C(NC1CCCCC1)N1CCN(c2ccc(Cl)cc2)CC1	.	.	.	.	.	.
COc1ccc2c(c1)sc(N)[n+]2Cc1cc(C)cc2cccnc12	.	.	.	65.3	.	.
Cc1ccc(C(=O)CCc2ccc(N)cc2)cc1	.	.	.	.	.	.
CCOC(=O)Cc1csc(NC(=O)Nc2ccc(Cl)cc2)n1	.	18	.	.	.	.
COc1ccc(NC(=O)CCN2CCN(S(=O)(=O)c3cc(Cl)ccc3Cl)CC2)cc1	.	.	.	.	.	57.5
Cc1cc(C)nc(NCCCc2ccccc2)n1	.	.	.	.	.	.
COc1cc(C(C)=O)ccc1OCCCN1CCC(Cc2ccccc2)CC1	.	.	.	44	.	.
Cc1c(Br)c([N+](=O)[O-])nn1CCCC(=O)Nc1c(C)n(C)n(-c2ccccc2)c1=O	.	.	.	82	.	.
O=C1CC(N2CCN(C3CC(=O)N(CCc4ccccc4)C3=O)CC2)C(=O)N1CCc1ccccc1 (stereo not given)	.	.	.	.	.	.
O=C(O)c1nc(NCCc2ccccc2)ncc1Cl	.	.	.	.	.	.
COc1ccc(-c2csc(N(CCCN3CCOCC3)C(=O)c3ccco3)n2)cc1	.	.	.	42	.	.
Nc1[nH]c(C(=O)c2ccccc2)c(-c2ccccc2Br)c1C(=O)c1ccccc1	.	.	/	/	/	42.1
O=C(CC1(CC(=O)N2CCOCC2)CCCC1)Nc1ccc(F)cc1	.	.	.	.	.	.
CC(C)C(=O)N[C@H]1CCC2C3CC=C4C[C@@H](O)CC[C@]4(C)C3CC[C@@]21C (stereo not given in full)	.	.	.	.	.	.
Cc1ccc(-c2csc(N(CCCN3CCOCC3)C(=O)c3ccco3)n2)cc1	.	.	.	.	.	.
CC1CCN(C(=O)CN2C(=O)NC(c3ccccc3)(c3ccccc3)C2=O)CC1	.	.	.	.	.	.
CCc1ccc(OCc2cccc(C(=O)N/N=C\c3cnn(C)c3C)c2)cc1	.	.	.	.	.	.
O=C(COC(=O)c1ccc(F)c(S(=O)(=O)N2CCOCC2)c1)NCCc1ccccc1	.	.	27	.	.	.
NS(=O)(=O)c1ccc(O)c(NC(=O)c2ccc([N+](=O)[O-])o2)c1	.	.	.	.	.	.
O=C(Nc1ccc(N2CCOCC2)cc1)Nc1ccc(Cl)c(Cl)c1	33.3	.	.	54.8	.	.
Cc1sc2nc(CN3CCOCC3)nc(N3CCC(C(N)=O)CC3)c2c1C	25	.	.	.	.	.
COc1ccc(NC2=NCC(=O)N2Cc2cccs2)cc1	.	.	.	.	.	.
CSCCC(NC(=O)c1ccccc1Cl)C(=O)N(C)Cc1cccs1 (stereo not given)	.	.	.	.	.	.
COc1ccc(NC(=O)c2cc3c(s2)CCC(C)C3)cc1S(=O)(=O)N1CCOCC1 (stereo not given)	25	.	.	.	.	.
CCOC(=O)c1ccc(O)c(-n2cc3c(c2-c2ccccc2)c(=O)n(C)c(=O)n3C)c1	.	.	.	.	.	.
SMILES	CHO-K1 Ca antag	CHO-K1 Ca ag	CHRM1 PAM	CHRM1 antagonist	CHRM1 agonist	M1 PAM parental
COc1ccc(-c2csc(N(CCCN(C)C)C(=O)c3cccs3)n2)cc1	.	.	.	30	.	.
O=C(Cc1ccccc1)Nc1cccc(-c2nnc(-c3ccco3)o2)c1	.	.	.	.	.	.
Cc1ccc(NC(=O)CNc2cccc(S(=O)(=O)N3CCCCC3)c2)cc1F	.	.	.	.	.	.
CCCOC(=O)Nc1sc2c(c1C(N)=O)CCCC2	.	.	.	.	.	.
COc1cc(C(=O)OCc2csc(CC(=O)Nc3ccccc3C)n2)ccc1OCC(C)C	.	.	.	.	.	.
C=CCc1cccc(CNc2cnc3ccccc3c2)c1O	39	.	.	40	.	.
Cc1c(Cl)c([N+](=O)[O-])nn1CC(=O)Nc1c(C)n(C)n(-c2ccccc2)c1=O	.	.	.	28	.	.
Cc1nn(-c2ccccc2)c(Cl)c1/C=N/Nc1nncc(=O)[nH]1	.	.	.	.	.	.
COc1ccc(C2=NN(C(=O)CCC(=O)O)C(c3ccccc3)C2)cc1 (stereo not given)	.	.	.	.	.	.
O=C(Nc1nc2ccc(F)cc2s1)C1CCN(S(=O)(=O)c2cc([N+](=O)[O-])ccc2Cl)CC1	31.6	.	.	32.4	.	.
Cn1c(-c2cccc([N+](=O)[O-])c2)cnc1NCc1cccc([N+](=O)[O-])c1	.	.	.	.	.	.
CCOC(=O)C1CCCN(CCC(=O)Nc2ccc3c(c2)CCC3)C1 (stereo not given)	.	.	.	.	23	.
O=C(CN1CCCCCC1)Nc1ccccc1Oc1ccccc1	.	.	.	41	.	.
CCOC(=O)C1CCN(C(=O)COc2ccc(Cl)cc2Cl)CC1	24.2	.	.	.	.	.
Cc1ccc(S(=O)(=O)n2c(N)nc3cc(C)c(C)cc32)cc1	.	.	.	20	.	.
CCN(CC(=O)NC(C)(C)C)Cc1cc(=O)n2c(-c3ccccc3)csc2n1	.	.	.	.	.	.
O=C(CN1CCCCCC1)N1c2ccccc2C=Cc2ccccc21	.	.	.	98	.	.
CN(C)C1(CNC(=S)Nc2ccccc2C(F)(F)F)CCCCC1	.	.	.	.	50.0	.
COc1cccc(-c2cnc(C(O)c3ccc(OC)c(F)c3)[nH]2)c1 (stereo not given)	.	.	.	.	.	.
COc1cccc(NC(=O)Nc2ccc(C(C)(C)C)cc2)c1	45.5	19.2	.	26.1	.	.
COc1ccc(-n2cc(-c3ccccc3)c3c(N4CCOCC4)ncnc32)cc1	.	.	.	40	.	.
CCOc1ccc(S(=O)(=O)N(CC)CC(=O)NCc2cccnc2)cc1C	.	.	.	.	.	.
COc1ccc(C(=O)CN2C(=O)NC3(CCCCCC3)C2=O)c(OC)c1	.	.	.	.	.	.
C=CCn1c(C(C)C)nc2ccccc21	.	17.6	.	.	.	.
OCC1(Cc2ccc(F)cc2F)CCCN(CCCc2ccccc2)C1 (stereo not given)	.	.	.	.	.	.
CN1C(=O)N(C)C2(c3ccccc3)NC(=O)NC12c1ccccc1 (stereo not given)	29.4	.	.	.	.	.
COC(=O)Cn1c(=NC(=O)C(C)C)sc2c(C)cc(C)cc21	30	.	.	.	.	.
